A short description of assay [1]: qHTS RealTime-Glo MT Cell Viability Assay in HEK293 cells - 40 hour (AID 1224874). Further: nearly all actives have a fitted effect of over 50% in size. As to conditions: RealTime-Glo luminescence; max response: stronger effect = lower value. The essentials:
(§1)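 600 cells/well were plated with the nonlytic NanoLuc/prosubstrate reagent, pre-incubated 5 h, then given 23 nL of compound in DMSO. Incubation at 37 C for 40 h, with luminescence from viable-cell-reduced substrate read repeatedly from 0 h.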
(In general: qHTS replaces the single test concentration by a dilution series.)

The nature of assay [2]: A CellTox Green Cytotoxicity Assay to monitor cytotoxicity in HEK293 cells - 24 hour (AID 1224875). Further: series mostly up to about 77 µM; nearly all actives have a fitted effect of over 45% in size. An outline of the steps: (§2)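 HEK293 cells, 600/well, were preincubated 5 hours and then exposed to compounds at 37 C for up to 40 hours. A cell-impermeant cyanine dye staining dead-cell DNA was read by fluorescence at 0, 8, 16, 24, 32 and 40 h time points.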
A short description of assay [3]: A CellTox Green Cytotoxicity Assay to monitor cytotoxicity in HepG2 cells - 16 hour (AID 1224876). Further: nearly all actives have a fitted effect of over 45% in size. The essentials: (§3)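 HepG2 cells, 600/well, preincubated 5 h with CellTox Green dye, then exposed to Tox21 compounds in DMSO at 37 C for up to 40 h. Dead-cell DNA fluorescence read at the indicated time point.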
Assay [4] in a line: qHTS RealTime-Glo MT Cell Viability Assay in HepG2 cells - 32 hour (AID 1224877). Further: nearly all actives have a fitted effect of over 55% in size. The essentials:
(§4)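 qHTS, HepG2, 600 cells/well, RealTime-Glo (NanoLuc + prosubstrate) added with cells; 5 h preincubation; DMSO compound addition; 37 C; luminescence at 0/8/16/24/32/40 h.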

Assay [5] in a line: A CellTox Green Cytotoxicity Assay to monitor cytotoxicity in HepG2 cells - 24 hour (AID 1224878). Further: nearly all actives have a fitted effect of over 45% in size. Further: potency means the concentration at half of the fitted maximal effect. An outline of the steps: as §3
A short description of assay [6]: A CellTox Green Cytotoxicity Assay to monitor cytotoxicity in HepG2 cells - 40 hour (AID 1224879). Further: nearly all actives have a fitted effect of over 40% in size. Further: potency means the concentration at half of the fitted maximal effect. The essentials:
as §3

The nature of assay [7]: qHTS RealTime-Glo MT Cell Viability Assay in HEK293 cells - 0 hour (AID 1224880). Further: top concentration of the series differs between compounds; nearly all actives have a fitted effect of over 45% in size. An outline of the steps: as §1
Assay [8] in a line: A CellTox Green Cytotoxicity Assay to monitor cytotoxicity in HEK293 cells - 32 hour (AID 1224881). Further: nearly all actives have a fitted effect of over 40% in size. The essentials: as §2
A short description of assay [9]: A CellTox Green Cytotoxicity Assay to monitor cytotoxicity in HepG2 cells - 0 hour (AID 1224882). Further: nearly all actives have a fitted effect of over 35% in size. The essentials: as §3
Assay [10] in a line: A CellTox Green Cytotoxicity Assay to monitor cytotoxicity in HepG2 cells - 32 hour (AID 1224883). Further: nearly all actives have a fitted effect of over 50% in size. Further: potency means the concentration at half of the fitted maximal effect. The essentials:
as §3

A short description of assay [11]: A CellTox Green Cytotoxicity Assay to monitor cytotoxicity in HEK293 cells - 8 hour (AID 1224884). Further: nearly all actives have a fitted effect of over 35% in size. The essentials:
as §2

Assay [12] in a line: qHTS RealTime-Glo MT Cell Viability Assay in HepG2 cells - 16 hour (AID 1224885). Further: nearly all actives have a fitted effect of over 50% in size. An outline of the steps: as §4
A short description of assay [13]: qHTS RealTime-Glo MT Cell Viability Assay in HEK293 cells - 24 hour (AID 1224886). Further: top concentration of the series differs between compounds; nearly all actives have a fitted effect of over 50% in size. An outline of the steps: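 Assay medium contained NanoLuc luciferase plus cell-permeant prosubstrate, added with HEK293 cells at 600 cells/well. After 5 h at 37 C/5% CO2 compounds were added; plates stayed at 37 C for 40 h with serial luminescence reads.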
A short description of assay [14]: qHTS RealTime-Glo MT Cell Viability Assay in HEK293 cells - 8 hour (AID 1224887). An outline of the steps:
as §1

Assay [15] is described as follows: A CellTox Green Cytotoxicity Assay to monitor cytotoxicity in HEK293 cells - 16 hour (AID 1224888). Further: nearly all actives have a fitted effect of over 35% in size. The essentials:
as §2

Assay [16] is described as follows: qHTS RealTime-Glo MT Cell Viability Assay in HepG2 cells - 0 hour (AID 1224889). Further: nearly all actives have a fitted effect of over 50% in size. The essentials: as §4
Assay [17] in a line: A CellTox Green Cytotoxicity Assay to monitor cytotoxicity in HepG2 cells - 8 hour (AID 1224890). Further: nearly all actives have a fitted effect of over 45% in size. The essentials: as §3
A short description of assay [18]: qHTS assay to identify small molecule antagonists of the estrogen receptor alpha (ER-alpha) signaling pathway using the BG1 cell line in the presence of 0.1 nM 17-beta-estradiol - cell viability counter screen (AID 1259241). Further: nearly all actives have a fitted effect of over 40% in size. An outline of the steps:
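Live-cell protease activity (CellTiter-Fluor fluorescence, 30 min) was read in the same wells after VM7Luc4E2 cells had been exposed to compounds with 0.1 nM 17beta-estradiol for 22 hr at 37C.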

Assay [19] is described as follows: qHTS assay to identify small molecule antagonists of the androgen receptor (AR) signaling pathway using the MDA cell line in the presence of 0.5 nM R1881 - cell viability counter screen (AID 1259242). Further: nearly all actives have a fitted effect of over 45% in size. The essentials:
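MDA-kb2 cells (MMTV-luciferase, AR/GR responsive) were treated with compounds plus 0.5 nM R1881 (final) for 16 hr at 37C, 0% CO2. Viability was then read in the same wells as live-cell protease fluorescence (CellTiter-Fluor, 30 min).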

Assay [20] addresses Androgen receptor (Homo sapiens) (UniProt P10275). Nature of the assay: qHTS assay to identify small molecule antagonists of the androgen receptor (AR) signaling pathway using the MDA cell line in the presence of 0.5 nM R1881 (AID 1259243). Further: nearly all actives have a fitted effect of over 50% in size. The essentials: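 MDA-kb2 cells (MMTV-luciferase, responsive to AR and GR) at 3,000/well, rested 5 h at 37C, 0% CO2, then given compounds plus 0.5 nM R1881 (final) for 16 hr. Luciferase read with ONE-Glo after 30 min at room temperature.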

“And” between values parts separate entries of the source, which are not always exact repeats. Identical values can stand only once. Inconclusive results are not listed. The source holds several records for some structures; these can differ, active in one and inactive in another. The source made the active and inactive calls. The call rests on the fitted dose curve; in most records, active means well fitted curve in the direction sought with a large enough effect in the repeat runs; inconclusive means weak or mixed curves; inactive means no such curve, though single readings can be large; an effect the other way counts as inactive or inconclusive.
On the % scale 0 is the no-effect control and ±100 the full control effect.

Sequence of Androgen receptor (Homo sapiens) (P10275 whole entry, looked up): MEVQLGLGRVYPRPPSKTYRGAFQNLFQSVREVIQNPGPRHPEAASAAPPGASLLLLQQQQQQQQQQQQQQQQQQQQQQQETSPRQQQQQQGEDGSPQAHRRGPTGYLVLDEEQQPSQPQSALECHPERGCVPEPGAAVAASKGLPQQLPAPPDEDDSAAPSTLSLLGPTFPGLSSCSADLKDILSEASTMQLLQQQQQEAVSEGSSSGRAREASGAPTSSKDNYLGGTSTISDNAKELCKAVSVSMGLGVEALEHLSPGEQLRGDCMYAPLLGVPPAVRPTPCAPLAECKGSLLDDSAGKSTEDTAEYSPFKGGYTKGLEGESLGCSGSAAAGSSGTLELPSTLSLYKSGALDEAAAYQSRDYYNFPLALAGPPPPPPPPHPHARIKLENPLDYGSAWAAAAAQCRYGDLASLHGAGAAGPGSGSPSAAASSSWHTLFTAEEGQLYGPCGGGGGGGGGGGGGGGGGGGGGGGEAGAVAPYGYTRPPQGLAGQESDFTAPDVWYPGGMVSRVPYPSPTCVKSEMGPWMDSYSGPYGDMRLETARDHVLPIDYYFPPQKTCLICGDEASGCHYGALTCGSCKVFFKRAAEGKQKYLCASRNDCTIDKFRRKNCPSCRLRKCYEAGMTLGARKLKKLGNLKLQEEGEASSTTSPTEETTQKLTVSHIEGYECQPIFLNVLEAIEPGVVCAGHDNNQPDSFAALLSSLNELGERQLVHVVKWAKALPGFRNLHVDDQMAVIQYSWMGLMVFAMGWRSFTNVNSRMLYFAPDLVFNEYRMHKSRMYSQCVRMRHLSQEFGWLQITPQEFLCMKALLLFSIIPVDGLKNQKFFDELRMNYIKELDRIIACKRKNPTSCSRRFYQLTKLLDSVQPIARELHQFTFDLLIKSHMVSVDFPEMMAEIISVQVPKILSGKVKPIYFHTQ

Turning to `CC(=O)C=C(C)C`, the max response in [1] is 1.7% (inactive) and 8.25% (inactive). The Potency result in [2], in [3], in [5], in assay [6], in assay [8] and in assay [9] was “inactive” in each case. The Potency entry in assay [10], in assay [11], in [13], in [15], in [17] and in assay [18] was “inactive” in each case. Moreover, the compound was classed as inactive in assay [4], in assay [7], in assay [12], in assay [14], in [16] and in [19].
Consider `Cc1[nH]c(=O)n(C(C)(C)C)c(=O)c1Cl`, for which the max response in assay [1] is -2.63% (inactive) and 1.93% (inactive). Moreover, the Potency result in assay [2], in assay [3], in assay [5], in assay [6], in [8] and in assay [9] was “inactive” each time. Further, the Potency entry in assay [10], in [11], in [13], in assay [15], in [17] and in assay [18] was “inactive” in each case. The Potency result in assay [20] is “inactive”. The result in assay [4], in assay [7], in assay [12], in [14], in [16] and in [19] was inactive.
For `CCN(CC)c1ccccc1`, in [1], the max response is 8.36% (inactive) and 18.4% (inactive). Besides, the Potency entry in assay [2], in assay [3], in assay [5], in assay [6], in assay [8] and in assay [9] was “inactive” throughout. Moreover, the Potency result in [10], in assay [11], in [13], in assay [15], in [17] and in assay [18] was “inactive” throughout. For the same compound, the Potency result in [20] is “inactive”. The outcome in assay [4], in [7], in [12], in assay [14], in assay [16] and in assay [19] was inactive.
On to `CCC[N+](=O)[O-]`, for which the max response in assay [1] is 7.7% (inactive). Also, the Potency entry in assay [2], in assay [3], in assay [8], in assay [9], in assay [11] and in assay [13] was “inactive” each time. Also, the Potency result in assay [15] and in assay [17] was “inactive” each time. Also, the outcome in assay [4], in assay [7], in assay [12], in [14], in assay [16] and in assay [19] was inactive. Also, the Potency in [5] was 24.1 µM (active) and inactive; in [6], 24.1 µM (active) and inactive; in [10], 21.5 µM (active) and inactive.
Regarding `O=[N+]([O-])c1ccccc1`, in assay [1], the max response was 6.12% (inactive) and 17.8% (inactive). In addition, the Potency result in assay [2], in [3], in assay [5], in [6], in assay [8] and in assay [9] was “inactive” each time. In addition, the Potency result in [10], in [11], in assay [13], in assay [15] and in assay [18] was “inactive” each time. Further, the compound was classed as inactive in assay [4], in assay [7], in assay [12], in [14], in assay [16] and in assay [19].
Regarding `COC(=O)c1ccccc1N`, in assay [1], the max response is 1.4% (inactive) and 10.1% (inactive). Further, the Potency result in assay [2], in assay [3], in assay [5], in assay [6], in [8] and in [9] was “inactive” throughout. Besides, the Potency entry in assay [10], in assay [11], in [13], in [15], in assay [17] and in assay [18] was “inactive” in each case. In addition, the compound was classed as inactive in assay [4], in [7], in assay [12], in assay [14], in assay [16] and in assay [19].
As for `O=c1[nH]c2ccccc2c(=O)o1`, the max response in [1] was -0.172% (inactive). For the same compound, the Potency entry in assay [2], in [3], in [5], in assay [6], in [8] and in assay [9] was “inactive” throughout. The Potency entry in [10], in assay [11], in assay [13], in assay [15] and in assay [18] was “inactive” each time. Also, the result in [4], in [7], in assay [12], in assay [14], in assay [16] and in [19] was inactive.
Turning to `[O-][Cl+2]([O-])O`, the max response in assay [1] is 11.8% (inactive) and -2.78% (inactive). Besides, the Potency result in assay [2], in [3], in assay [5], in [6], in [8] and in assay [9] was “inactive” in each case. Also, the Potency result in assay [10], in [11], in [13], in assay [15] and in assay [18] was “inactive” each time. For the same compound, the outcome in assay [4], in assay [7], in [12], in [14], in assay [16] and in [19] was inactive.
On to `CC(C)(Cl)Cl`, for which the max response in [1] is 0.337% (inactive) and 2.87% (inactive). The Potency entry in [2], in assay [3], in assay [5], in assay [6], in assay [8] and in assay [9] was “inactive” each time. Moreover, the Potency result in [10], in assay [11], in assay [13], in assay [15], in assay [17] and in assay [18] was “inactive” in each case. The outcome in assay [4], in [7], in [12], in [14], in assay [16] and in [19] was inactive.
`O=c1ccc(=O)[nH][nH]1`: in [1], the max response is -2.89% (inactive) and -0.4% (inactive). In addition, the Potency result in assay [2], in [3], in assay [5], in assay [8], in [9] and in assay [11] was “inactive” throughout. The Potency result in [13], in assay [15], in assay [17], in [18] and in [20] was “inactive” in each case. Besides, the compound was called inactive in [4], in assay [7], in assay [12], in [14], in assay [16] and in assay [19]. Also, the Potency result in assay [6] is “inactive and 130 nM (active)”; in [10], “inactive and 130 nM (active)”.
As for `Clc1cccc(Cl)c1Cl`, the max response in assay [1] is 14.5% (inactive). In addition, the Potency result in [2], in assay [3], in assay [5], in assay [6], in assay [8] and in assay [9] was “inactive” each time. The Potency result in assay [10], in assay [11], in [13], in [15], in [17] and in [18] was “inactive” each time. Also, the compound was called inactive in [4], in assay [7], in [12], in assay [14], in [16] and in [19].
Take `Nc1ccc(Oc2ccc(N)cc2)cc1`: in [1], the max response is -6.06% (inactive) and -21.5% (inactive). The Potency result in assay [2], in [3], in [5], in [6], in assay [8] and in [9] was “inactive” throughout. For the same compound, the Potency entry in assay [10], in assay [11], in assay [13], in assay [15], in [17] and in assay [18] was “inactive” each time. In addition, the call in assay [4], in assay [7], in assay [12], in [14], in assay [16] and in assay [19] was inactive.
In the case of `CC(Oc1ccc(Cl)cc1Cl)C(=O)O` (stereo unspecified), the max response in [1] is -2.47% (inactive). Also, the Potency entry in [2], in assay [3], in assay [5], in [6], in assay [8] and in assay [9] was “inactive” throughout. Also, the Potency result in assay [10], in [11], in assay [13], in assay [15], in assay [17] and in assay [18] was “inactive” in each case. The compound was called inactive in assay [4], in assay [7], in assay [12], in assay [14], in [16] and in assay [19].

Source of the values: PubChem BioAssay (Tox21).
